# From PubChem
# Cycloheximide cs = counter-screen hit for Shiga toxin inhibitors, cycloheximide; AID 2314; max response, %; cell reporter, cycloheximide protein synthesis inhibition counterscreen; 300,000 compounds, 12% hits; in the data active = max response mostly above about 13%, no sharp cut-off; inactive = mostly below about 14%; also: read at 38.3 µM for the half of the compounds with a filed dose; 0% is about no effect
# Sm TGR inh = inhibitors of Schistosoma mansoni thioredoxin glutathione reductase; purified TGR, DTNB reduction, TNB absorbance 405 nm; Potency, µM (top dose mostly 114 µM), for the others: at the top dose activity change, negative = inhibition, most hits filed as inhibitors; 360,000 compounds, 3% hits; AID 485364; also: potency is read from the fitted curve at half-maximal effect; % is scaled to controls: 0 for no effect and ±100 for the full control effect; nearly all actives have a fitted effect of over 60% in size
#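 First, TGR (20 nM dispensed) and NADPH were mixed with compound. Second, a 15 min room-temperature incubation followed. Third, further NADPH and then DTNB were added to start the reaction. Finally, TNB absorbance was monitored kinetically.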
# Pf growth 96h = P. falciparum growth inhibition at 96 hours | P. falciparum luciferase reporter growth, 96 h | Potency, µM (series often up to 28.7 µM), without a hit: at the highest dose activity change, negative = inhibition, most hits filed as inhibitors | 320,000 compounds, 6.9% hits | AID 504834; also: potency is read from the fitted curve at half-maximal effect; % is scaled to controls: 0 for no effect and ±100 for the full control effect
#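 Parasite growth measured via integrated firefly luciferase reporter in P. falciparum. Infected erythrocytes at 2% hematocrit, 0.05% parasitemia final were treated 96 hours at 37 C under 5% CO2, and luminescence was read.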
# Pf growth 48h = inhibits P. falciparum growth in the first generation, 48 h; 310,000 compounds, 5.9% hits; AID 504832; P. falciparum luciferase growth in erythrocytes, 48 h; Potency, µM (titrated, usually from 28.7 µM), without a hit: at the highest dose activity change, negative = inhibition, most hits filed as inhibitors; also: potency is read from the fitted curve at half-maximal effect; % is scaled to controls: 0 for no effect and ±100 for the full control effect
#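 A one-generation exposure of luciferase-tagged malaria parasites in RPMI 1640/Albumax erythrocyte culture, 37 C and 5% CO2. Inhibition is inferred from decreased luminescence after adding detection reagent.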
# NS1 inh = influenza NS1 inhibition; Potency, µM (doses to about 46.1 µM), without a hit: top-dose activity, positive = more growth; 270,000 compounds, 0.4% hits; calls by dose curve; also: potency is read from the fitted curve at half-maximal effect; actives are rising curves; nearly all actives have a fitted effect of over 50% in size
#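 Recovery from NS1-induced slow growth read by OD600 in budding yeast switched to galactose assay medium (pH 6.0, -URA) at 1:100 dilution. Compound 23 nl per well; the matching strain lacking NS1 serves as control.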
# Shiga toxin inh = inhibitors of Shiga toxin in Vero cells | Vero cells, Shiga toxin protein synthesis inhibition reporter | inhibition, % at 38.7 µM | 290,000 compounds, 9.2% hits; in the data active = inhibition mostly above about 28%, no sharp cut-off; inactive = mostly below about 43%; also: 0% is about no effect
# * marks the source's active call; other numbers are inactive results; ? = inconclusive; nt = no result given. Only some compounds are listed: those with a hit (about 21% of all), similar ones and a draw of the others. Unless noted, calls follow the shape of the dose curve; as a rule, active = well fitted curve in the direction sought with a large enough effect; inconclusive = small, poorly fitted or top-dose-only effect, or another doubt; inactive = no such curve, though single readings can be large; an effect the other way counts as inactive or inconclusive.
SMILES,Cycloheximide cs,Sm TGR inh,Pf growth 96h,Pf growth 48h,NS1 inh,Shiga toxin inh
CCCNC(=O)N1[C@H]2CC[C@@H]1C(C(=O)OC)=C(c1ccc(F)cc1F)C2,nt,-13%,29%,39%,nt,nt
Cc1cc(C(=O)OCC(=O)N2CC(=O)Nc3ccccc32)c(C)n1-c1ccc(F)cc1,6,-1%,2.6µM*,4.7µM*,7%,2
CCC1=NN=C(c2ccc(F)cc2)C(c2c[nH]c3ccccc23)N1O (stereo not drawn),28,-25%,-70%,?,4%,74*
O=C(COC(=O)COc1ccccc1)NCc1ccco1,nt,-23%,-19%,45%,nt,nt
CCC(C)(C)n1nnnc1C(C(C)C)N(Cc1cccnc1)Cc1ccco1 (stereo not drawn),-6,nt,4%,?,-1%,-5
Cc1ccc(CN(C)C(=O)c2cc(Br)c(Br)s2)o1,-4,50µM*,6%,3%,-13%,-5
O=C1CC(c2ccccc2)CC(O)=C1C=Nc1ccc(O)cc1 (stereo not drawn),18*,nt,13µM*,19%,1%,62
CC(=O)Nc1ccc(Nc2nc3ccc(Cl)cc3n3cnnc23)cc1,nt,6%,nt,nt,nt,nt
COc1ccc(NC(=O)C2=C(C)Nc3ncnn3C2c2ccc(O)cc2)cc1 (stereo not drawn),nt,1%,nt,nt,nt,nt
CCOC(=O)CSc1nnc2n(-c3ccccc3)c(=O)c3c4c(sc3n12)COC(C(C)C)C4 (stereo not drawn),nt,7%,nt,nt,nt,nt
COc1ccc(-n2ncc3c(NCC(C)C)ncnc32)cc1,15,-10%,25%,108%,-11%,19
Cc1ccc(-c2nc3ccccc3c(=O)n2-c2ccncc2)cc1,1,1%,?,-66%,-3%,-4
COC(=O)c1scc(-c2ccc(C)cc2)c1S(=O)(=O)N1CCN(c2ccc(F)cc2)CC1,nt,0%,nt,nt,nt,nt
O=C(c1cc2cc(Br)ccc2o1)N1CCOCC1,19*,-13%,1%,64%,-4%,50*
COc1cc(C(=O)Nc2cccc(-c3nc4cc(C)ccc4o3)c2)cc(OC)c1OC,17*,-10%,-6%,5%,29%,81*
O=c1sc2ccccc2n1COc1ccc(Cl)cc1,35*,-9%,21%,nt,-2%,72
O=[N+]([O-])c1ccc(S(=O)(=O)Nc2ccc(S(=O)(=O)N3CCCC3)cc2)cc1,-4,-4%,-15%,13%,-2%,2
COCCNC(=S)N1CCC(NC(=O)Nc2ccc(C)cc2)CC1,9,-1%,0%,-8%,1%,-10
CC(C)NCC(O)COc1cccc2ccccc12 (stereo not drawn),-1,6%,?,10µM*,-9%,-12
COc1ccc(O)c(N)c1,16,3.2µM*,-107%,32%,0%,24
O=C(N/N=C/C(Br)=C/c1ccccc1)NC1CCCCC1,50*,?,?,?,0%,97*
O=C1CN(C(=O)COC(=O)c2cccs2)c2ccccc2N1,nt,2%,28%,9%,nt,nt
N#C/C(=C\N1CCOCC1)c1ccccc1,14,-2%,nt,34%,-56%,51
CCSC1=N/C(=C\c2ccccc2)C(=O)N1c1ccc(OC)cc1,-5,2%,?,?,nt,12
Clc1ccc(-c2nnc(CNC3CC3)o2)cc1,21*,3%,32%,29%,-9%,23
C=CCN(c1cccc(C(F)(F)F)c1)S(=O)(=O)c1cccc(C(=O)OCC(=O)NCCC)c1,-1,-3%,13µM*,?,2%,-8
COCCN(C(=O)C(F)(F)F)C(C(=O)NC1CCCCC1)c1ccco1 (stereo not drawn),2,-22%,12µM*,-13%,5%,-8
Cc1ccc(CNC(=O)CCCCCNc2nc(=S)[nH]c3ccccc23)cc1,-1,-3%,?,?,nt,-2
O=C(O)COc1ccc(C(=O)Cc2ccc3c(c2)OCCCO3)c(O)c1,-1,?,nt,-16%,6%,11
